From PubChem BioAssay (EPA / NIEHS)
Several values for one entry are separate records, joined by “and”; a condition that tells them apart may be missing. Equal entries are not always repeated. Some compounds were tested as several samples or in several runs, with calls that do not always agree. Activity calls are given as the source filed them. The calls were made as follows: active = hit-call score of the fitted dose curve at least 0.9, where 1 is the maximum; inactive = score below 0.9.

molecular target: Paired box protein Pax-6 (Homo sapiens) (UniProt P26367); test: ATG_Pax6_CIS: Attagene CIS-FACTORIAL HepG2 Assay for human Paired Box 6 (PAX6) (AID 2282956); conditions: HepG2 CIS-FACTORIAL PAX6 reporter transcription, RNA readout; actives raise or lower the signal
Procedure: ATG_CIS is a cell-based, multiplexed-readout assay that uses HepG2, a human liver cell line, with measurements taken at 24 hours after chemical dosing in a 24-well plate.ATG_Pax6_CIS is one of 52 assay component(s) measured or calculated from the ATG_CIS assay. It is designed to make measurements of mRNA induction, a form of inducible reporter, as detected with fluorescence intensity signals by Reverse transcription polymerase chain reaction (RT-PCR) and Capillary electrophoresis technology.Data from the assay component ATG_Pax6_CIS was analyzed into 1 assay endpoint. This assay endpoint, ATG_Pax6_CIS, was analyzed with bidirectional fitting relative to DMSO as the negative control and baseline of activity. Using a type of inducible reporter, measures of mRNA for gain or loss-of-signal activity can be used to understand the reporter gene at the transcription factor-level as they relate to the gene PAX6. Furthermore, this assay endpoint can be referred to as a primary readout, because this assay has produced multiple assay endpoints where this one serves a reporter gene function. To generalize the intended target to other relatable targets, this assay endpoint is annotated to the dna binding intended target family, where the subfamily is paired box protein.
Human liver HepG2 cells are transiently transfected with multiple reporter transcription units (MRTUs) in 6-well plates using FuGene 6 reagent (Roche; 3 ml FuGene/1 mg DNA). The MRTU constructs are regulated by a cis-regulating element (promoter). […] A major difference between the CIS and TRANS system is that in CIS activities of endogenous TFs are measured, whereas the TRANS assay evaluates changes in activities of exogenous, chimeric NR-Gal4 proteins. […] At the end of 24 hour incubation, total RNA was isolated using TriZol reagent (Invitrogen). The isolated RNA is then reverse-transcribed using oligo(dT) primer and Mo-MLV reverse transcriptase (Invitrogen) with DNAse I (Ambion) treatment for 30 min. The one-tenth of the produced cDNA was amplified by PCR using Taq DNA polymerase (Invitrogen) and two reporter sequence-specific primers. The PCR products were fluorescently labeled by primer extension with 6-arboxyfluorescein (6-FAM) 5'-labeled reporter sequence-specific primer (2 min at 95 C, 20 s at 68 C and 10 min at 72 C) and these products were digested with 5U of HpaI (New England Biolabs) for 2h at 37 C. The fragments were purified using Qiaquick PCR columns (Qiagen), analyzed on an ABI 3130xL genetic analyzer (Applied Biosystems) with peak positions identified by using a set of X-rhodamine (ROX)-labeled MapMarker1000 molecular weight standards (BioVentures). The raw capillary electrophoresis data was processed using Attagraph software (Attagene).

Paired box protein Pax-6 (Homo sapiens), sequence (P26367 whole entry, looked up): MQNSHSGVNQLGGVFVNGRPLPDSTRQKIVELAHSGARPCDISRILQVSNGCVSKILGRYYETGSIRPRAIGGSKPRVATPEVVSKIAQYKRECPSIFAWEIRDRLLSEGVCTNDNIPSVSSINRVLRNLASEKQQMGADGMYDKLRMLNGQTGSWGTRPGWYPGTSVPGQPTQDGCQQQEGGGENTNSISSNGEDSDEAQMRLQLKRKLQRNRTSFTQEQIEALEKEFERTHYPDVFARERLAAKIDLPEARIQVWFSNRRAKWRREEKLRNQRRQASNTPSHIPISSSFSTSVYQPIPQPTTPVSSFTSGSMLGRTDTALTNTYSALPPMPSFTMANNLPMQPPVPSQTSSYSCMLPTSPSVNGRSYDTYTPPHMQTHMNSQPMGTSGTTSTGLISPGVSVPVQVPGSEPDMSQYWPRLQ

Row | SMILES | outcome | AC50
1 | Oc1cc2ccccc2c2ccccc12 | inactive | 
2 | c1ccc2cc3c(ccc4ccccc43)cc2c1 | inactive | 
3 | CN(C)C=O | inactive | 
4 | CC(C)(C)CC(C)(C)c1ccc(O)c(-n2nc3ccccc3n2)c1 | inactive | 
5 | FC(F)(I)C(F)(F)C(F)(F)C(F)(F)C(F)(F)C(F)(F)I |  | 16 µM (active)
6 | CCCOc1sc(C(=O)N2CCC(c3cc(CN)ccc3F)CC2)c(C)c1Br | inactive | 
7 | NC(=O)N1C(=O)C(C(=O)c2cc(Cl)cs2)c2cc(F)c(Cl)cc21 (stereo not given) | inactive | 
8 | CCCCC(CC)COC(=O)CCCCC(=O)OCc1ccccc1 (stereo not given) | inactive | 
9 | NCC(F)(F)C(F)(F)C(F)(F)C(F)(F)C(F)(F)C(F)(F)C(F)(F)F | inactive | 
10 | CCCOC(=O)c1ccc(O)cc1 | inactive | 142 µM (active)
11 | CC1=C(/C=C/C(C)=C/C=C/C(C)=C/C(=O)O)C(C)(C)CCC1 | inactive | 42.8 µM (active)
12 | CCC(=C(c1ccc(O)cc1)c1ccc(OCCN(C)C)cc1)c1ccccc1 | inactive | 7.1 µM (active) and 9.41 µM (active)
13 | CCCCCCCCC(=O)O | inactive | 
14 | CC[C@H](C)[C@@H](C(=O)O)n1sc2ccccc2c1=O | inactive | 
15 | CCCCC(CC)COC(=O)CCCCC(=O)OCC(CC)CCCC (stereo not given) | inactive | 
16 | CC(C)(C)c1ccc(O)c(C(C)(C)C)c1 | inactive | 
17 | OCCC(F)(F)C(F)(F)C(F)(F)C(F)(F)C(F)(F)C(F)(F)C(F)(F)C(F)(F)F |  | 43.3 µM (active) and 176 µM (active)
18 | CCCCCCCCCCCCN1CCCC1=O | inactive | 

Row | SMILES | outcome | AC50
19 | CC#C[C@]1(O)CC[C@H]2[C@@H]3CCC4=CC(=O)CCC4=C3[C@@H](c3ccc(N(C)C)cc3)C[C@@]21C |  | 11.6 µM (active) [middle of 4 runs]
20 | ClC1=C(Cl)C(Cl)(Cl)C(Cl)=C1Cl |  | 18.4 µM (active) and 6.7 µM (active)
21 | O=C(O)Cc1cc(I)c(Oc2cc(I)c(O)c(I)c2)c(I)c1 | inactive | 67 µM (active)
22 | CC(=O)NC1(c2cccc(F)c2)CCN(CC[C@@]2(c3ccc(Cl)c(Cl)c3)CN(c3ccccc3)C(=O)CO2)CC1 |  | 26 µM (active)
23 | c1ccc2c(c1)Cc1ccccc1-2 | inactive | 
24 | COC(=O)CCCCC(=O)OC | inactive | 
25 | NC(=O)N(O)[C@@H]1C=C[C@H](Oc2cccc(Oc3ccc(F)cc3)c2)C1 |  | 33 µM (active)
26 | CCCCOCCO | inactive | 
27 | CCCCC[C@H](O)CC(=O)CCc1ccc(O)c(OC)c1 | inactive | 
28 | O=c1c(-c2ccc(O)cc2)coc2cc(O)ccc12 | inactive | 
29 | CC(O)C(=O)O (stereo not given) | inactive | 
30 | O=C(OCCOCCOC(=O)c1ccccc1)c1ccccc1 | inactive | 
31 | CC[C@H](c1ccc(O)cc1)[C@@H](CC)c1ccc(O)cc1 | inactive | 
32 | c1ccc2c(c1)ccc1ccccc12 | inactive | 
33 | N#C[C@@H]1CC(F)(F)CN1C(=O)CNC1CC2CCC(C1)N2c1ncccn1 (stereo not given in full) | inactive | 
34 | Cc1ccc(S(=O)(=O)O)c(C)c1 | inactive | 
35 | C=C(C)C(=O)OCCC(F)(F)C(F)(F)C(F)(F)C(F)(F)C(F)(F)C(F)(F)F | inactive | 
36 | CCCCCCCCCCCCc1ccccc1S(=O)(=O)O | inactive | 
